Screens from PubChem.
Giardia FBPA inh-1: inhibitors of Giardia lamblia fructose-1,6-bisphosphate aldolase. A8B2U2. purified Giardia FBPA. Potency, µM (top dose mostly 59.6 µM), without a hit: at the top dose activity, negative = inhibition, hits mostly inhibitors. 0.71% of 290,000 active. AID 2451; further: nearly all actives have a fitted effect of over 55% in size
Target sequence (A8B2U2 whole entry, looked up): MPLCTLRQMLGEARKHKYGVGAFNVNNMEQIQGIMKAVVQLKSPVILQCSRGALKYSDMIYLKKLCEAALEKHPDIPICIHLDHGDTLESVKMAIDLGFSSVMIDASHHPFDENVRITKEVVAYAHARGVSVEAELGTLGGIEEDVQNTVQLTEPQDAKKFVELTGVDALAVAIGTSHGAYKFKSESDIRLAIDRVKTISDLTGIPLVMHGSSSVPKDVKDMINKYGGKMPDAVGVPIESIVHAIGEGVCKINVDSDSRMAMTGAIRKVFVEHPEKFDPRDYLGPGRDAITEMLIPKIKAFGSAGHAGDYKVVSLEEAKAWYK
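40 nM FBPA preincubated 10 min at RT with compound (up to 57.5 uM final), then substrate plus GAPDH/TPI/NAD/arsenate coupling and diaphorase/resazurin added. Fluorescence read after 20 min at RT, 525/598 nm.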
AMA1 RON2 block: inhibitors of Plasmodium falciparum AMA1-RON2 interaction. AlphaScreen AMA1-biotinylated RON2 peptide binding. Potency, µM (top dose mostly 58.2 µM), inactives show at the highest dose activity change, negative = inhibition, usual class: inhibitors. AID 720542. 0.2% of 360,000 active;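 further: 0% = vehicle wells and -100% = peptide control; nearly all actives have a fitted effect of over 45% in size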
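AMA1 (3D7) with his tag at 25 nM final met compounds first, then biotinylated RON2 peptide at 25 nM; detection used donor plus acceptor beads, 10 µg/mL apiece, read by AlphaScreen after 30 min at room temperature.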
AmpC inh detg: inhibitors of E. coli AmpC beta-lactamase with detergent. 0.041% of 370,000 active. Potency, µM (doses to about 114 µM), inactives show top-dose activity change, negative = inhibition, hits mostly inhibitors. AID 485294. AmpC hydrolysis of nitrocefin, absorbance 480 nm, 0.01% Triton;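 further: 0% = no-compound wells and -100% = no-enzyme wells; nearly all actives have a fitted effect of over 25% in size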
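20 mM phosphate pH 7.0 + 0.01% (detergent screen) or 0.0001% Triton X-100; 5.3 nM AmpC reagent; cpd preinc 15 min RT; nitrocefin (800 uM stock) to start; A480 q20 s × 4 min; Activity was normalised to no-enzyme and no-compound control wells.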
LmPK inhibitor: inhibitors of Leishmania mexicana pyruvate kinase; 0.37% of 290,000 active; Q27686; purified LmPK, Kinase-Glo ATP luminescence, 1 h; Potency, µM (titrated, usually from 57.5 µM), without a hit: at the highest dose activity change, negative = inhibition, most hits filed as inhibitors; AID 1721
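0.1 nM LmPK, 0.5 mM PEP, 0.1 mM ADP; 50 mM imidazole pH 7.2, 7 mM MgCl2, 50 mM KCl; 1 h RT. Kinase-Glo luminescence readout, normalized to no-enzyme (full inhibition) and uninhibited wells.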
AmpC no deterg: inhibitors of E. coli AmpC beta-lactamase without detergent | AmpC nitrocefin hydrolysis, absorbance 480 nm, 0.0001% Triton | Potency, µM (doses to about 57.1 µM), inactives show at the top dose activity change, negative = inhibition, usual class: inhibitors | AID 485341 | 0.52% of 330,000 active | P00811;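 further: plate controls were no compound for no effect and no enzyme for full effect; nearly all actives have a fitted effect of over 20% in size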
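20 mM phosphate pH 7.0 + 0.01% (detergent screen) or 0.0001% Triton X-100; 5.3 nM AmpC reagent; cpd preinc 15 min RT; nitrocefin (800 uM stock) to start; A480 q20 s × 4 min; Activity was normalised to no-enzyme and no-compound control wells.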
Giardia growth: Giardia lamblia growth inhibition; shares compounds with Giardia FBPA inh-1; Giardia lamblia trophozoite growth inhibition; Potency, µM (top dose mostly 57.5 µM), for the others: top-dose activity change, negative = inhibition, most hits filed as inhibitors; 5% of 1,500 active; AID 2785;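 further: trophozoites exposed to compound for 48 h at 37 °C; nearly all actives have a fitted effect of over 70% in size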
Mammalian tox: counter-screen for Giardia aldolase inhibitors: mammalian cell toxicity; mammalian cell viability counter-screen, qHTS; AID 2786; shares compounds with Giardia FBPA inh-1; Potency, µM (top dose mostly 57.5 µM), for the others: at the highest dose viability change, negative = toxicity, usual class: inhibitors; 4% of 1,500 active;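 further: Chinese hamster ovary cells used as mammalian cytotoxicity surrogate; viability measured as cellular ATP by luminescence; compound exposure lasted 48 h before reading; nearly all actives have a fitted effect of over 60% in size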
Giardia FBPA inh-2: confirmation of Giardia fructose-bisphosphate aldolase inhibitors; purified Giardia aldolase enzyme activity, qHTS; Potency, µM (top dose mostly 57.5 µM), for the others: at the highest dose activity change, negative = inhibition, most hits filed as inhibitors; AID 2787; 5% of 1,500 active; shares compounds with Giardia FBPA inh-1; further: nearly all actives have a fitted effect of over 45% in size
Rabbit aldolase: selectivity test for Giardia aldolase inhibitors: rabbit aldolase | shares compounds with Giardia FBPA inh-1 | Rabbit muscle FBPA enzyme inhibition, selectivity counter-screen | Potency, µM (titrated, usually from 57.5 µM), for inactives: top-dose activity, negative = inhibition, hits mostly inhibitors | 4% of 1,500 active; further: nearly all actives have a fitted effect of over 60% in size
Target sequence (P00883 whole entry, looked up): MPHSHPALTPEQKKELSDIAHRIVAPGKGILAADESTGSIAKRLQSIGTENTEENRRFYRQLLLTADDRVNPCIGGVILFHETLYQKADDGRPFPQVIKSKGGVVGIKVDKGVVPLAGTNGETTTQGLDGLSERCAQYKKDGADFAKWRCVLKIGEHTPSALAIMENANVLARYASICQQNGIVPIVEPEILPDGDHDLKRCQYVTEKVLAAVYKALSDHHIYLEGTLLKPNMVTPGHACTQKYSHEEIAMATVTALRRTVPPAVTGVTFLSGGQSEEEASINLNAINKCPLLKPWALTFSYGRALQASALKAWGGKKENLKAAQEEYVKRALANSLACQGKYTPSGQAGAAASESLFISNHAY
GAPDH coupling: counter-screen for Giardia aldolase inhibitors: GAPDH coupling enzyme | 6% of 1,500 active | GAPDH coupling enzyme counterscreen, biochemical, qHTS | shares compounds with Giardia FBPA inh-1 | Potency, µM (top dose mostly 57.5 µM), for the others: at the highest dose activity change, negative = inhibition, most hits filed as inhibitors | AID 2795; further: nearly all actives have a fitted effect of over 55% in size
* marks the source's active call; other numbers are inactive results; ? = inconclusive; · = not tested or not shown; [ ] = another dose, or the depositor's remark. Only some compounds are listed: those with a hit (about 1.3% of all), similar ones and a draw of the others. The call rests on the fitted dose curve; in most records, active means well fitted curve in the direction sought with a large enough effect; inconclusive means small, poorly fitted or top-dose-only effect, or another doubt; inactive means no such curve, though single readings can be large; an effect the other way counts as inactive or inconclusive. Unless noted, on the % scale 0 is the no-effect control and ±100 the full control effect; potency means the concentration at half of the fitted maximal effect.

SMILES	Giardia FBPA inh-1	AMA1 RON2 block	AmpC inh detg	LmPK inhibitor	AmpC no deterg	Giardia growth	Mammalian tox	Giardia FBPA inh-2	Rabbit aldolase	GAPDH coupling
Cc1ccc(C)n1-c1nc(=S)[nH][nH]1	18µM*	43%	?	14%	-36%	-3%[10.4 µM]	-8%	2%	-22%	-21%
Cc1nnc(N/N=C/c2c(Cl)cccc2Cl)n1N	22µM*	33%	-1%	-4%	-17%	13%	8%	-15%	-3%	-1%
O=C(O)c1ccccc1C(=O)Nc1cccc([N+](=O)[O-])c1	2%	-2%	-4%	0%	-3%	·	·	·	·	·
C=CCN(CC=C)CCOc1ccc(C)cc1[N+](=O)[O-]	20µM*	?	-7%	-5%	-17%	?	2%	-1%	1%	-4%
COc1ccc(OCCCC(=O)N(C)CC(=O)Nc2ccccc2Cl)cc1	·	-20%	1%	-10%	-5%	·	·	·	·	·
O=c1[nH]c(CSc2cccc[n+]2[O-])nc2ccccc12	14µM*	27%	-3%	0%	-18%	0%[10.4 µM]	-9%	-2%	-4%	1%
O=C(CSc1nc2c([nH]c3ccccc32)c(=O)n1-c1ccccc1)Nc1ccc2c(c1)OCCO2	·	·	3%	·	·	·	·	·	·	·
NNc1ccc(Cl)nn1	20µM*	75%	-9%	0%	-25%	12%	-1%	-5%	0%	-17%
CCOc1ccc(C(=O)NC(=S)Nc2cccnc2)cc1	?	3%	3%	-4%	-10%	·	·	·	·	·
COc1cc(C(=O)NC(=S)Nc2ccc(Cl)cn2)cc(OC)c1OC	10µM*	9%	1%	-2%	60%	7%[38.3 µM]	2%	2%	-2%	-3%
CC(=O)c1ccc(NC(=S)NC(=O)c2c(Cl)c(C)nn2C)cc1	6.3µM*	58%	?	4%	-2%	?	17%	10%	14%	1%
CC(C(=O)Nc1ccccc1F)N1CCN(S(=O)(=O)c2ccc(C(F)(F)F)cc2)CC1 (configuration not stated)	·	1%	?	·	125%	·	·	·	·	·
CCN(CC)c1ccc(CNS(=O)(=O)c2cc3c(cc2C)NC(=O)CO3)cc1	·	·	17%	·	·	·	·	·	·	·
Oc1ccccc1N=Cc1c(O)ccc2ccccc12	?	-7%	-8%	-7%	-46%	7%[38.3 µM]	-14%	0.33µM*	?	-28%
Oc1cccc(NC(=S)Nc2ccc(SC(F)F)cc2)c1	-5%	75%	-4%	0%	-57%	·	·	·	·	·
Cc1ccc(/C=C2/C(=O)NC(=O)N(C)C2=O)cc1	-3%	17%	-12%	7%	-39%	·	·	·	·	·
NNC(=S)NC1CCS(=O)(=O)C1 (configuration not stated)	18µM*	53%	2%	3%	-12%	29%	11%	-3%	12%	2%
CCOc1cc(C(=O)NC(=S)Nc2cccnc2)cc(OCC)c1OCC	11µM*	14%	-9%	0%	34%	3%[10.4 µM]	8%	-1%	7%	9%
Cc1c(Cl)cccc1NC(=O)Cn1c(=O)nc(-c2ccccc2)c2ccccc21	·	·	2%	·	·	·	·	·	·	·
COc1ccc(CNC(=O)CC(c2ccc(OC)cc2)N2Cc3ccccc3C2=O)cc1 (configuration not stated)	·	·	5%	·	·	·	·	·	·	·
CCOc1ccc(/C=N/Nc2nc(=O)[nH]nc2C)cc1OC	20µM*	119%	4%	-23%	2%	?	6%	4%	-1%	1%
Cc1ccc(NS(=O)(=O)c2cc(-c3cc(C)no3)ccc2C(C)C)nc1	20µM*	8%	?	-3%	-18%	-4%	9%	?	?	?
CCc1ccc(-c2cc(C)no2)cc1S(=O)(=O)Nc1ccc(C)cn1	·	102%	-4%	-6%	-26%	·	·	·	·	·
CCOc1ccc(NC(=S)NC(=O)c2cccnc2)c([N+](=O)[O-])c1	8.9µM*	40%	2%	1%	-5%	35µM*	22%	0%	-4%	-20%
COc1ccc(C(=O)NC(=S)Nc2cccnc2)cc1Cl	10µM*	42%	-13%	-3%	-20%	8%[10.4 µM]	-2%	7%	1%	6%
SMILES	Giardia FBPA inh-1	AMA1 RON2 block	AmpC inh detg	LmPK inhibitor	AmpC no deterg	Giardia growth	Mammalian tox	Giardia FBPA inh-2	Rabbit aldolase	GAPDH coupling
CC1Cc2cc(S(=O)(=O)CCC(=O)NCc3ccco3)ccc2N1C(=O)C1CC1 (configuration not stated)	0%	3%	-16%	6%	4%	·	·	·	·	·
CCCCCCNC(=O)N[C@H](Cc1ccc(O)cc1)C(=O)NCCC[C@H]1CN2C(=NC[C@H]2CCC)N1CC1CCC1	16µM*	·	8%	-9%	66%	-18%	5%	-1%	-2%	4%
Cc1nnc(N/N=C/c2ccc(-c3ccccc3F)o2)n1N	16µM*	99%	1%	-4%	-22%	?	0%	16µM*	?	?
CCOc1ccc(-c2noc(CSc3nnc(Cc4ccccc4)n3-c3cccc(C)c3)n2)cc1	·	·	21%	·	·	·	·	·	·	·
Cn1ncnc2c(=O)n(C)c(=O)nc1-2	0.5µM*	13%	?	-1%	-6%	13µM*	8.9µM*	3.2µM*	4.5µM*	2.5µM*
Cc1nn(CC(=O)Nc2ccc(OC(F)(F)F)cc2)c(=O)c2c(C)n(-c3ccc(Cl)cc3)nc12	·	·	13%	·	·	·	·	·	·	·
Cc1ccc(S(=O)(=O)N2CCN(CCc3ccccc3)CC2)c(C)c1	20µM*	?	0%	-15%	25%	-3%	8%	5%	19%	6%
O=C(O)C1(C(=O)O)CCC2(CCCCC2)CC1	·	3%	·	·	·	·	·	·	·	·
Cc1ccc(OC(=O)c2ccc([N+](=O)[O-])cc2Cl)cn1	5%	-11%	0%	-3%	-6%	·	·	·	·	·
